Experimental data from PubChem BioAssay.
Values without a mark were called inactive. The list shows a part of the results. The source made the active and inactive calls. Rule as the data show it, unless noted: active = inhibition above about 33%; inactive = the rest.

Assays:
[1] = biological target: Nuclear receptor coactivator 1 (Homo sapiens) (UniProt Q15788); test: SRC1 coactivator transcriptional activity inhibitors, confirmation, cell-based, luminescence, quadruplicate (AID 588820;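 active = mean inhibition above 46.68%, the untreated control wells mean plus 3 SD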;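 also: 0% = DMSO wells and 100% = gossypol 36 µM treated wells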); settings: HEK293 GAL4-SRC1 luciferase reporter, at 3.6 µM, active compounds read high
[2] = VP16 transactivation inhibitors, counter-screen for SRC1 inhibitor project, cell-based, luminescence, high throughput (AID 588824; in the data active = inhibition above about 25%); settings: cell-based VP16 transactivation luciferase luminescence; at 3.6 µM; active compounds read high
[3] = StAR promoter reporter inhibitors, counter-screen for LRH-1 inverse agonist project, cell-based, luminescence, high throughput (AID 651611; in the data active = inhibition above about 28%); settings: StAR promoter luciferase reporter counterscreen, at 3.6 µM, active compounds read high
[4] = biological target: Nuclear receptor subfamily 5 group A member 2 (Homo sapiens) (UniProt O00482); test: LRH-1 (NR5A2) inverse agonists, retest, confirmation, cell-based, luminescence (AID 651613; in the data active = inhibition above about 42%;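 also: HEK293T cells co-transfected with LRH-1 and StAR promoter luciferase reporter; 0% = vehicle wells and 100% = parental cells lacking receptor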); settings: cell-based LRH-1 luciferase reporter, inverse agonism; at 3.6 µM; active compounds read high
[5] = biological target: Steroidogenic factor 1 (Homo sapiens) (UniProt Q13285); test: SF1 (NR5A1) inverse agonists, counter-screen for LRH-1 inverse agonist project, cell-based, luminescence, high throughput (AID 651614; in the data active = inhibition above about 44%;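 also: cells cotransfected with StAR promoter reporter and SF1 expression vector; 0% = vehicle on cells with receptor and 100% = vehicle on cells lacking receptor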); settings: cell-based SF1 luciferase reporter, at 3.6 µM, active compounds read high
[6] = VP16 transactivation reporter inhibitors, counter-screen for LRH-1 inverse agonist project, cell-based, luminescence, high throughput (AID 651615); settings: Gal4-VP16 luciferase reporter cells, at 3.6 µM, active compounds read high
[7] = biological target: Receptor-interacting serine/threonine-protein kinase 2 (Homo sapiens) (UniProt O43353); test: NOD2-RIPK2 binding disruptors, retest, confirmation, fluorescence, CHO cells, BLA complementation, triplicate (AID 624370;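 active = mean inhibition across replicates above a set limit taken from the earlier primary screen, cut at about 21% in these data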;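 also: 0% = DMSO-only wells and the high end = clavulanate BLA-blocked wells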); settings: CCF4 FRET, at 4.98 µM, active compounds read high
[8] = beta-lactamase reporter inhibitors in CHO cells, confirmation, artefact control for NOD2-RIPK2 interaction inhibitor project, cell-based, CHO-K1 CMV-bla, CCF4 FRET, fluorescence (AID 624371;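 active = mean inhibition above the low-control mean inhibition plus three low-control SD, cut at about 11% in these data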;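 also: 0% = DMSO only wells and 100% = clavulanate high control wells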); settings: CCF4 FRET ratio, counterscreen, at 4.98 µM, active compounds read high
[9] = biological target: Photoreceptor-specific nuclear receptor (Homo sapiens) (UniProt Q9Y5X4); test: NR2E3 agonist confirmation in cells, cell-based, luminescence, CHO-S two-hybrid (AID 624378;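 active = average inhibition above a cutoff equal to the mean inhibition of all tested compounds plus one SD, cut at about 70% in these data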;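 also: 0% = DMSO in NR2E3 cells and 100% = DMSO in cells lacking NR2E3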); settings: CHO-S mammalian two-hybrid NR2E3-NCOR, luciferase luminescence; at 3.98 µM; active compounds read high
[10] = GAL4-VP16 reporter modulators, confirmation, counter-screen for NR2E3 agonist project, cell-based, luminescence, CHO-S, high throughput (AID 624379;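 active = mean inhibition above a cutoff equal to the average over all tested compounds plus one standard deviation, cut at about 70% in these data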;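 also: luciferase from a UAS reporter driven by GAL4-VP16 transactivation; 0% = DMSO with VP16-transfected cells and 100% = DMSO with cells lacking VP16; higher means less reporter light so more repression of VP16 activity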); settings: CHO-S GAL4-VP16 luciferase reporter, at 3.98 µM, active compounds read high
[11] = system: transactivating tegument protein VP16 (Human herpesvirus 1); test: VP16 transactivation reporter inhibitors, counter-screen for SRC2 inhibitor project, cell-based, luminescence, single concentration (AID 652007; in the data active = inhibition above about 36%); settings: cell-based VP16 transactivation luciferase reporter, at 8.9 µM, active compounds read high
[12] = biological target: Nuclear receptor coactivator 2 (Homo sapiens) (UniProt Q15596); test: SRC2 coactivator transcriptional activity inhibitors, confirmation, cell-based, luminescence, HEK293, triplicate (AID 652008;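 active = mean inhibition above 46.5%, the solvent-only control mean plus 3 SD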;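 also: 0% = DMSO-treated cells and 100% = Gossypol at 36 µM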); settings: HEK293 GAL4-SRC2 luciferase reporter, at 8.9 µM, active compounds read high
Chain of Nuclear receptor coactivator 2 (Homo sapiens) (Q15596 whole entry, looked up, the tested form may be a part): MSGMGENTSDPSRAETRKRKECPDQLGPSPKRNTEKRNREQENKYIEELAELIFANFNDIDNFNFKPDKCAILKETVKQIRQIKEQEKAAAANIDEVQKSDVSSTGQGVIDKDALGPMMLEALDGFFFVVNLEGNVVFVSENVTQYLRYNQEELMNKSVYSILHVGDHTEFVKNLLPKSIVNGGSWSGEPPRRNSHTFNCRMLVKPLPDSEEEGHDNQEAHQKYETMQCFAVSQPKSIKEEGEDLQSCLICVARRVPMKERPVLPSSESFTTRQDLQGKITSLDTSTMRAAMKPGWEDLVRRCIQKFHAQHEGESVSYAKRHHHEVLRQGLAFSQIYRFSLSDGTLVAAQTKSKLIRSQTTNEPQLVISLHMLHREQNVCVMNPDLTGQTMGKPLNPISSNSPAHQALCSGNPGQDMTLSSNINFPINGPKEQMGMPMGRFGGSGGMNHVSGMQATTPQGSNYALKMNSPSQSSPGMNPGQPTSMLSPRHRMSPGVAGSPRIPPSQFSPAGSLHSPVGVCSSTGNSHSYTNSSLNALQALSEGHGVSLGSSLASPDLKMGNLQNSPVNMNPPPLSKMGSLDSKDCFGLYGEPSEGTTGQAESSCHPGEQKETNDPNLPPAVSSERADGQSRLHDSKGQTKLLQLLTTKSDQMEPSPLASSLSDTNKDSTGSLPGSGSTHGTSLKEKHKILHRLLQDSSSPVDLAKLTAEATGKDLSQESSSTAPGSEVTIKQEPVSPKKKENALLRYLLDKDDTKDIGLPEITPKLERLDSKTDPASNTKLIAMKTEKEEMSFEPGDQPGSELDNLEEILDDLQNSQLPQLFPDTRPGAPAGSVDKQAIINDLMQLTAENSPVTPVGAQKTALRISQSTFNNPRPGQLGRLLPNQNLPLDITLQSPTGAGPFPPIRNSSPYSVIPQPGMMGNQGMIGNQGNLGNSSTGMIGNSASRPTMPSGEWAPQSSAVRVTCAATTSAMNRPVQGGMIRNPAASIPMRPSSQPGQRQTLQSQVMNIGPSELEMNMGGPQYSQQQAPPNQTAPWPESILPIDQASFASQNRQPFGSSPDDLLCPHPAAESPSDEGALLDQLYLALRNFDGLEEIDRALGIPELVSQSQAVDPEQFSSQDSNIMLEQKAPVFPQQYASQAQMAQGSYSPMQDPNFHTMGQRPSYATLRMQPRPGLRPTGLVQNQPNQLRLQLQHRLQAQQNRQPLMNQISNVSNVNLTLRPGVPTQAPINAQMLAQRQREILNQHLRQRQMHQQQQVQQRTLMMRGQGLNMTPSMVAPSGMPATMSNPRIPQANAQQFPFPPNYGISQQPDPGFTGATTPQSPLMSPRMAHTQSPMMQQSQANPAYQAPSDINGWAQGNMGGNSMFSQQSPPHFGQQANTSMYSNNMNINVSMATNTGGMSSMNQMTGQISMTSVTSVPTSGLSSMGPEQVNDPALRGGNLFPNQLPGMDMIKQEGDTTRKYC

Chain of Nuclear receptor coactivator 1 (Homo sapiens) (Q15788 whole entry, looked up, the tested form may be a part): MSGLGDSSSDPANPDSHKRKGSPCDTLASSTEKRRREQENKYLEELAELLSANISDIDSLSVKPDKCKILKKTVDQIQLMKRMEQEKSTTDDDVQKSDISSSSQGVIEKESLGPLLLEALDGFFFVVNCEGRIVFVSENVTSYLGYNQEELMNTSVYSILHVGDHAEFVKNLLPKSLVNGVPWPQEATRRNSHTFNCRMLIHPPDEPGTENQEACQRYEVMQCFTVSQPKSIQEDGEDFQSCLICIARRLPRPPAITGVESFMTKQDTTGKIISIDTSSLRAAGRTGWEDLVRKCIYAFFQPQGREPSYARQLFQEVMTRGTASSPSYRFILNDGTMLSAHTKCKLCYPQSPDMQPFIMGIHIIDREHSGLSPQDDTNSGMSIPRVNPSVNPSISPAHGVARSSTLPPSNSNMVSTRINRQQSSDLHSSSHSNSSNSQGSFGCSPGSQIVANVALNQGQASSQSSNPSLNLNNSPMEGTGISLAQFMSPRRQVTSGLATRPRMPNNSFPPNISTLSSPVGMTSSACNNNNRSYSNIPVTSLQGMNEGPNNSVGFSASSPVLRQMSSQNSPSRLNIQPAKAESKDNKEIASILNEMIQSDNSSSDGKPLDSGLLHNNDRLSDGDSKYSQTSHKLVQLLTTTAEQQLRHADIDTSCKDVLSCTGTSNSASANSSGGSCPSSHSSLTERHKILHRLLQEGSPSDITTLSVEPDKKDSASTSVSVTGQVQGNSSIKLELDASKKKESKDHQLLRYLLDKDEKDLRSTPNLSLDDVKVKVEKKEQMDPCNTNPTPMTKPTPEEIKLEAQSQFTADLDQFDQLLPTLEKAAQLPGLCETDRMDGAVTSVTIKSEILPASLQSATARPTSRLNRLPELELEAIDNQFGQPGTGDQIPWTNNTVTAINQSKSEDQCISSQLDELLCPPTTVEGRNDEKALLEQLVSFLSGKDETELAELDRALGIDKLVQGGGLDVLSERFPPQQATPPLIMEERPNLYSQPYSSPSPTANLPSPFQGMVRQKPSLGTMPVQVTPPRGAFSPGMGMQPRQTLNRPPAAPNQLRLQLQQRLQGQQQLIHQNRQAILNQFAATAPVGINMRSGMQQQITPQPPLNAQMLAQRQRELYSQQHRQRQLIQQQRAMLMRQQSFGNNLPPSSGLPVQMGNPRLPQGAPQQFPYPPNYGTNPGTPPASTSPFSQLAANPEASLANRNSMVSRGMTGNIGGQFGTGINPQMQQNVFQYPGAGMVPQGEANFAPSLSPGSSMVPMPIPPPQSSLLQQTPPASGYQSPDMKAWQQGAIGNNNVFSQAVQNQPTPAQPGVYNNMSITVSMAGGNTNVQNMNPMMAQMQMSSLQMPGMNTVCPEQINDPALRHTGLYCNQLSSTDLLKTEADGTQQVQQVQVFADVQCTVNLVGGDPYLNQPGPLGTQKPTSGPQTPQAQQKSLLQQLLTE
Chain of Steroidogenic factor 1 (Homo sapiens) (Q13285 whole entry, looked up, the tested form may be a part): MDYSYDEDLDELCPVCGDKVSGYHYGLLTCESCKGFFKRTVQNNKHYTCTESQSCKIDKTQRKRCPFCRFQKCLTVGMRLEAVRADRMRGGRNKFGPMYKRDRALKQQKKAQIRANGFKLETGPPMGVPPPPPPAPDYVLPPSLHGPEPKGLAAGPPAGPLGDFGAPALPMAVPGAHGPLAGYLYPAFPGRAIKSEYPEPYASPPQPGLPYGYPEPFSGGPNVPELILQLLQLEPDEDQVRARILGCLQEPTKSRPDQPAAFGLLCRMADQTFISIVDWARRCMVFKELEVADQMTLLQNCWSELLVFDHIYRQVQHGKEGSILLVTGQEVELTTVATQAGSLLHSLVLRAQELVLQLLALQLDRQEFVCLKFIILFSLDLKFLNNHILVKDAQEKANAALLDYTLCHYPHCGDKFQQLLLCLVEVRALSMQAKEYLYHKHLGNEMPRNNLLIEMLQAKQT
Chain of Nuclear receptor subfamily 5 group A member 2 (Homo sapiens) (O00482 whole entry, looked up): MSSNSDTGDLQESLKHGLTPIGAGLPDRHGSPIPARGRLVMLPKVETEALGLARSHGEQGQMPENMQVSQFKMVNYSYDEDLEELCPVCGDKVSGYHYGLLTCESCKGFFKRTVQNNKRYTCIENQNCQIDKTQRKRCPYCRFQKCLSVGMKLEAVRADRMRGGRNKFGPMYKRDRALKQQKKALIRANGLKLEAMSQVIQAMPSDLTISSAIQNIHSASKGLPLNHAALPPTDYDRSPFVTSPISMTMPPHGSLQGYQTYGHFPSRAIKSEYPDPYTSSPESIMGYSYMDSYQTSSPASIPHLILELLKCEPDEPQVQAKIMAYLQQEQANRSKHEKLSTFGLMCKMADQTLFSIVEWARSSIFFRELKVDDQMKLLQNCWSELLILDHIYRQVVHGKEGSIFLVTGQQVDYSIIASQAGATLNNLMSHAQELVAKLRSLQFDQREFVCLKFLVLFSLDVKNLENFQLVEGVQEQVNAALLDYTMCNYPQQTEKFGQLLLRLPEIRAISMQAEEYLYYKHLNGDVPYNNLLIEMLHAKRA
Chain of Receptor-interacting serine/threonine-protein kinase 2 (Homo sapiens) (O43353 whole entry, looked up): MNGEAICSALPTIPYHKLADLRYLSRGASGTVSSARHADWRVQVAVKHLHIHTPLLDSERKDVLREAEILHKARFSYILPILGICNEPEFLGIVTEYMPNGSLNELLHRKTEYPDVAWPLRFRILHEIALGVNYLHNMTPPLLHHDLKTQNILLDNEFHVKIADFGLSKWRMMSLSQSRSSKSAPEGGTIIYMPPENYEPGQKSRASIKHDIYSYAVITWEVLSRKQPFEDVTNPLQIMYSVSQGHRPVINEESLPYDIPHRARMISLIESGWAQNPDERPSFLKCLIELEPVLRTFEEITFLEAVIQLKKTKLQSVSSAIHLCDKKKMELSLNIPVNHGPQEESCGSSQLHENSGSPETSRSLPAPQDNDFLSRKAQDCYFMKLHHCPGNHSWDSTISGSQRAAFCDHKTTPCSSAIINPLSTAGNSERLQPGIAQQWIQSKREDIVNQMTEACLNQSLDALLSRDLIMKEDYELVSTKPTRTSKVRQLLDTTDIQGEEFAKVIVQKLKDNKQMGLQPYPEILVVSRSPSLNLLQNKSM
Chain of Photoreceptor-specific nuclear receptor (Homo sapiens) (Q9Y5X4 whole entry, looked up, the tested form may be a part): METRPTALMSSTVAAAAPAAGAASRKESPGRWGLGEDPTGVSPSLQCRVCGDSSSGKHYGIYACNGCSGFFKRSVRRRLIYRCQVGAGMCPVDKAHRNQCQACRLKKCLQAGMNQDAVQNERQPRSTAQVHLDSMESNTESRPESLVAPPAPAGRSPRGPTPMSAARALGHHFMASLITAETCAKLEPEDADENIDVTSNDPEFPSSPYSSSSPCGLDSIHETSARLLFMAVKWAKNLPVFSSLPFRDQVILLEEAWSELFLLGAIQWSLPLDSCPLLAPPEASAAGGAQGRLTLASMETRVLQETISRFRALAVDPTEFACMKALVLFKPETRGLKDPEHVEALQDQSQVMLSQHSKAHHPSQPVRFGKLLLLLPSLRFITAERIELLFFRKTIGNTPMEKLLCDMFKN

`COc1cccc2cc(-c3cc(=O)oc4ccc(OC(=O)N(C)C)cc34)oc12` showed an inhibition [1] of -17.6% and an inhibition [2] of -14.6%.
With `CC(C)(C)c1ccc(CSc2cnn(C(C)(C)C)c(=O)c2Cl)cc1` the inhibition [1] was -34.9%, the inhibition [2] was 44.7% (active) and the inhibition [3] was 28.1% (active). For the same compound, the inhibition [4] was 99.2% (active), the inhibition [5] was 63.8% (active) and the inhibition [6] was 57.7% (active).
In the case of `COc1cc2c(cc1OC)C1C(=O)c3ccc4c(c3OC1CO2)CC(C(C)C)O4` (configuration not stated), the inhibition [1] is reported as -30.2%, the inhibition [2] is reported as 41.4% (active) and the inhibition [3] is reported as 40.3% (active). The inhibition [4] was 71.2% (active), the inhibition [5] was 73.1% (active) and the inhibition [6] was 65.5% (active).
With `COc1ccc2c(c1)/C(=C/c1cnc[nH]1)C(=O)N2` the inhibition [1] was 13.1%, the inhibition [2] was 19% and the inhibition [3] was 59.4% (active). The inhibition [4] was 85.8% (active), the inhibition [5] was 72.9% (active) and the inhibition [6] was 11.2%.
In the case of `CCCCC(CC)COCCCN=Cc1c(O)[nH]c(=S)[nH]c1=O` (configuration not stated), the inhibition [1] is reported as 29.9% and the inhibition [2] is reported as 17.5%.
For `O=Cc1cn(Cc2cccc([N+](=O)[O-])c2)c2ccccc12`, the inhibition [1] was 39.9%, the inhibition [2] was 30.7% (active) and the inhibition [3] was 65.6% (active). For the same compound, the inhibition [4] was 74.4% (active), the inhibition [5] was 80.3% (active) and the inhibition [6] was 14.4%.
For `COC(=O)C1=C(c2ccc(-c3ccccc3)c(F)c2)C[C@@H]2CC[C@H]1N2C(=O)NC1CC1`, the inhibition [1] was 15.1% and the inhibition [2] was 25.6% (active).
For `N#Cc1ccc(Cn2cc(C=O)c3ccccc32)cc1`, the inhibition [3] was 4.87%, the inhibition [4] was 39.1% and the inhibition [5] was 42.4%. For the same compound, the inhibition [6] was 1.97%.
In the case of `CC1CCN(C(=O)CCl)CC1`, the inhibition [3] is reported as 21.1%, the inhibition [4] is reported as 58.2% (active) and the inhibition [5] is reported as 57% (active). For the same compound, the inhibition [6] was -7.83%.
In the case of `Cc1ccc(-n2nc(C)cc2NC(=O)COc2cc(C)cc3oc(=O)c4c(c23)CCC4)cc1`, the inhibition [3] is reported as 19.1%, the inhibition [4] is reported as 60.3% (active) and the inhibition [5] is reported as 61.2% (active). It also gave an inhibition [6] of -10.8%.
With `CC[n+]1c(/C=C/C=C/c2ccc(N(C)C)cc2)sc2ccccc21` the inhibition [3] was 54% (active), the inhibition [4] was 104% (active) and the inhibition [5] was 86.4% (active). The inhibition [6] was 86.5% (active).
`COc1ccc(-n2nnnc2C(c2cccc3ccccc23)N2CCC3(CC2)C(=O)NCN3c2ccccc2)cc1` (configuration not stated) showed an inhibition [1] of -1.91% and an inhibition [2] of 5.57%.
With `CC1=CC(O)C(O)C2(C)C1CC1OC(=O)CC3C(C)C(O)C(=O)C2C13CO` (configuration not stated) the inhibition [3] was 18.7%, the inhibition [4] was 43% (active) and the inhibition [5] was 45.9% (active). For the same compound, the inhibition [6] was -0.77%.
For `CCOC(=O)[C@]12Cc3ccccc3[C@H]1N(C1CCCCC1)C(=O)c1cc(OC)ccc12`, the inhibition [7] was 61.3% (active), the inhibition [8] was 0.28% and the inhibition [3] was 55.3% (active). For the same compound, the inhibition [4] was 98% (active), the inhibition [5] was 58.9% (active) and the inhibition [6] was 85.2% (active).
`O=C1Nc2ccccc2/C1=C/c1cnc[nH]1` showed an inhibition [3] of 14.6%, an inhibition [4] of 14.2% and an inhibition [5] of 40.8%. For the same compound, the inhibition [6] was -10.7%.
With `CC12CCC(O)CC1CCC1C2CCC2(C)C(C3=CC(=O)OC3)C(O)CC12O` (configuration not stated) the inhibition [3] was 92.6% (active), the inhibition [4] was 94.1% (active) and the inhibition [5] was 74.8% (active). The inhibition [6] was 41% (active).
For `CCN(CC)C1=NC(=[N+](CC)CC)c2ccccc21`, the inhibition [1] was 9.91%, the inhibition [2] was 31.1% (active) and the inhibition [3] was 33.7% (active). For the same compound, the inhibition [4] was 107% (active), the inhibition [5] was 74.5% (active) and the inhibition [6] was 85.6% (active).
In the case of `Cc1ccc2c(C)c3ccc4ccccc4c3c[n+]2c1`, the inhibition [1] is reported as 17.2%, the inhibition [2] is reported as 31.6% (active) and the inhibition [3] is reported as 28.1% (active). The inhibition [4] was 99.6% (active), the inhibition [5] was 39.4% and the inhibition [6] was 78% (active).
For `CCOC(=O)[C@]12Cc3cc(Cl)ccc3[C@H]1N(C1CCCCC1)C(=O)c1cc(OC)ccc12`, the inhibition [3] was 87.5% (active), the inhibition [4] was 105% (active) and the inhibition [5] was 93.1% (active). For the same compound, the inhibition [6] was 87.7% (active).
`CC(C)CNc1c2c(nc3ccccc13)CCC2` showed an inhibition [1] of 7.81% and an inhibition [2] of 17.3%.
With `CN1C(=O)C(=Cc2ccc(N3CCCCCC3)cc2)C(=O)N(C)C1=O` the inhibition [3] was 9.79%, the inhibition [4] was 57% (active) and the inhibition [5] was 48.1% (active). The inhibition [6] was -4.85%.
With `CC1=CC2OC3CC4OC(=O)C=CC=CC(=O)OCCC(C)C(O)C(=O)OCC2(CC1)C4(C)C31CO1` (configuration not stated) the inhibition [3] was 96.6% (active), the inhibition [4] was 109% (active) and the inhibition [5] was 98.2% (active). For the same compound, the inhibition [6] was 98.1% (active).
`CC(=NCc1ccc2c(c1)OCO2)c1c(O)[nH]c(=O)[nH]c1=O` showed an inhibition [9] of 2.39% and an inhibition [10] of 8.56%.
Compound `COC(=O)C12CCc3c(ccc4cc(OC)ccc34)C1=CC(=O)C2` (configuration not stated) has an inhibition [3] of 0.25%, an inhibition [4] of 12.9% and an inhibition [5] of 25.3%. It also gave an inhibition [6] of -1.27%.
In the case of `N#Cc1c(Br)n(C2OC(CO)C(O)C2O)c2ncnc(N)c12` (configuration not stated), the inhibition [1] is reported as 40.9%, the inhibition [2] is reported as 29.9% (active) and the inhibition [3] is reported as 61.8% (active). The inhibition [4] was 77.3% (active), the inhibition [5] was 63.2% (active) and the inhibition [6] was 48.6% (active). For the same compound, the inhibition [11] was -16.7% and the inhibition [12] was 54.4% (active).
For `CC(=O)c1cn(Cc2ccccc2C#N)c2ccccc12`, the inhibition [3] was 28.8% (active), the inhibition [4] was 57.2% (active) and the inhibition [5] was 55.8% (active). For the same compound, the inhibition [6] was 55.5% (active).
In the case of `CC(=O)O[C@H]1C(=O)[C@@]2(C)C([C@H](OC(=O)c3ccccc3)[C@]3(O)C[C@H](OC(=O)[C@H](O)[C@@H](NC(=O)Cc4ccccc4)c4ccccc4)C(C)=C1C3(C)C)[C@]1(OC(C)=O)CO[C@@H]1C[C@@H]2O` (some centres not stated), the inhibition [3] is reported as 50.1% (active), the inhibition [4] is reported as 45.2% (active) and the inhibition [5] is reported as 54.9% (active). The inhibition [6] was 36.1% (active).
With `Cc1cc(S(=O)(=O)NC(C)C)ccc1OCC(=O)N1CCN(Cc2ccc3c(c2)OCO3)CC1` the inhibition [3] was 16.6%, the inhibition [4] was 52.9% (active) and the inhibition [5] was 40%. For the same compound, the inhibition [6] was 19.5%.
For `CC(=O)OC(C)(C)/C=C/C(=O)C(C)(O)C1C(O)CC2(C)C3CC=C4C(CC(O)C(=O)C4(C)C)C3(C)C(=O)CC12C` (configuration not stated), the inhibition [3] was 66% (active), the inhibition [4] was 56.8% (active) and the inhibition [5] was 59.2% (active). For the same compound, the inhibition [6] was 59.7% (active).
